Experimental data published in publication PMC9838217, “Structure of SALL4 zinc finger domain reveals link between AT-rich DNA binding and Okihiro syndrome”.
Changes are numbered by the printed parent chain.

Key:
Experiment in all cases: HT-SELEX; high values mean tight binding
Conditions in all cases: protein: recombinant; vector His6-GST; dsDNA, one strand shown
SALL4 ZFC4 WT (HT-SELEX) = molecular target: T1, SALL4 ZFC4 WT (HT-SELEX) (Mus musculus, UniProt Q8BX22 870-940)
T1 sequence: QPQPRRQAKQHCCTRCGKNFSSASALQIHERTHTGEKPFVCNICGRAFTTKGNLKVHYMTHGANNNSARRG
Procedure, shortened: (§1)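 Purified recombinant mouse SALL4 zinc finger cluster 4 (residues 870–940, 1 µg) was incubated with library DNA (1.5 µg first cycle, 200 ng later) in 100 µl buffer (10 mM Tris–HCl pH 7.5, 50 mM NaCl, poly(dI-dC), DTT) for 10 min at room temperature. Ni2+ bead-captured complexes were washed, PCR-amplified and reselected for up to 6 cycles, in triplicate, then MiSeq-sequenced and scanned for 6-mers. Binding signal is each canonical k-mer's read fraction as fold change versus the initial random library.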

[1] = molecular target: T2, SALL4 ZFC4 R900W (HT-SELEX) (Mus musculus, UniProt Q8BX22 870-940, R900W)
T2 sequence: T1 sequence with R31W
Procedure, shortened: as §1

[2] = molecular target: T3, SALL4 ZFC4 G921D (HT-SELEX) (Mus musculus, UniProt Q8BX22 870-940, G921D)
T3 sequence: T1 sequence with G52D
Procedure, shortened: as §1

Row | Sequence | binding signal (SALL4 ZFC4 WT (HT-SELEX)) [fold-change vs cycle 0] | binding signal [1] [fold-change vs cycle 0] | binding signal [2] [fold-change vs cycle 0]
1 | CCTGCA | 0.34 ± 0.0217 | 0.407 ± 0.0271 | 0.515 ± 0.0759
2 | AAGTCT | 1.259 ± 0.00421 | 1.4 ± 0.0184 | 1.38 ± 0.0691
3 | GCCATA | 0.544 ± 0.0118 | 0.556 ± 0.0265 | 0.681 ± 0.0554
4 | AAGGTC | 0.725 ± 0.0449 | 0.885 ± 0.0273 | 0.943 ± 0.0196
5 | ATCCCA | 0.89 ± 0.0366 | 0.976 ± 0.0258 | 0.979 ± 0.0303
6 | AAGTAC | 1.23 ± 0.0679 | 1.37 ± 0.0898 | 1.31 ± 0.0947
7 | CCTCAC | 0.47 ± 0.0318 | 0.561 ± 0.0275 | 0.658 ± 0.0448
8 | GTCAGA | 0.728 ± 0.0316 | 0.836 ± 0.0595 | 0.887 ± 0.0403
9 | CCGTAG | 0.35 ± 0.01 | 0.427 ± 0.0139 | 0.516 ± 0.0548
10 | ACAGGT | 0.824 ± 0.0401 | 0.95 ± 0.0293 | 0.985 ± 0.0191
11 | AACACC | 0.749 ± 0.0181 | 0.848 ± 0.0177 | 0.89 ± 0.0213
12 | ACGGAA | 0.706 ± 0.0319 | 0.803 ± 0.0284 | 0.868 ± 0.0441
13 | TGAGAA | 1.37 ± 0.0413 | 1.49 ± 0.0497 | 1.38 ± 0.0987
14 | AGTCGA | 0.617 ± 0.0356 | 0.697 ± 0.0314 | 0.807 ± 0.0559
15 | CAGGAG | 0.48 ± 0.0178 | 0.596 ± 0.041 | 0.676 ± 0.0293
16 | GGTCAC | 0.432 ± 0.0454 | 0.512 ± 0.0261 | 0.662 ± 0.0597
17 | CAACTC | 0.778 ± 0.0269 | 0.92 ± 0.0298 | 0.994 ± 0.018
18 | CGCAAA | 0.335 ± 0.00942 | 0.376 ± 0.0263 | 0.498 ± 0.0731
19 | AACCAA | 1.22 ± 0.0287 | 1.31 ± 0.0414 | 1.28 ± 0.0656
20 | AGTCAC | 0.789 ± 0.043 | 0.9321 ± 0.00858 | 0.975 ± 0.0241
21 | ATTACG | 1.22 ± 0.102 | 1.27 ± 0.0629 | 1.23 ± 0.0609
22 | AACATG | 1.25 ± 0.0212 | 1.38 ± 0.0255 | 1.32 ± 0.0877
23 | ATTACC | 1.49 ± 0.0761 | 1.51 ± 0.105 | 1.43 ± 0.105

Row | Sequence | binding signal (SALL4 ZFC4 WT (HT-SELEX)) [fold-change vs cycle 0] | binding signal [1] [fold-change vs cycle 0] | binding signal [2] [fold-change vs cycle 0]
24 | GAACCA | 0.766 ± 0.0201 | 0.871 ± 0.0494 | 0.937 ± 0.0521
25 | CACGTC | 0.427 ± 0.0304 | 0.52 ± 0.0494 | 0.633 ± 0.0372
26 | AGTACA | 1.29 ± 0.0355 | 1.43 ± 0.0834 | 1.35 ± 0.0882
27 | CCTAGG | 0.46 ± 0.0474 | 0.588 ± 0.0412 | 0.669 ± 0.0278
28 | AACTCC | 0.917 ± 0.0119 | 1.02 ± 0.0156 | 1.06 ± 0.0177
29 | TGCTAA | 1.16 ± 0.0453 | 1.24 ± 0.0475 | 1.21 ± 0.0656
30 | AACTCT | 1.39 ± 0.0293 | 1.52 ± 0.0171 | 1.47 ± 0.0843
31 | CTTCAA | 1.25 ± 0.0505 | 1.41 ± 0.0826 | 1.33 ± 0.122
32 | AACTGC | 0.6 ± 0.0299 | 0.647 ± 0.0277 | 0.741 ± 0.0348
33 | AATGGA | 1.38 ± 0.0388 | 1.47 ± 0.0617 | 1.39 ± 0.0841
34 | TAGCTA | 1.22 ± 0.05 | 1.3 ± 0.064 | 1.29 ± 0.0827
35 | ACGACA | 0.543 ± 0.0412 | 0.639 ± 0.0243 | 0.747 ± 0.0208
36 | GGTACC | 0.421 ± 0.0151 | 0.521 ± 0.0308 | 0.608 ± 0.0352
37 | ATCAGA | 1.37 ± 0.0717 | 1.43 ± 0.0639 | 1.38 ± 0.109
38 | TCGAAA | 0.999 ± 0.0813 | 1.02 ± 0.0328 | 1.06 ± 0.0355
39 | ATGCAG | 0.674 ± 0.0311 | 0.754 ± 0.0134 | 0.818 ± 0.0231
40 | GATAGC | 0.692 ± 0.0348 | 0.798 ± 0.0237 | 0.8754 ± 0.00393
41 | CTTGAA | 1.25 ± 0.0309 | 1.42 ± 0.0651 | 1.32 ± 0.0914
42 | ACCCAC | 0.443 ± 0.0307 | 0.506 ± 0.0282 | 0.606 ± 0.0557
43 | GTATAC | 1.25 ± 0.0389 | 1.39 ± 0.0328 | 1.34 ± 0.0932
44 | GTTTAA | 1.69 ± 0.0773 | 1.79 ± 0.0911 | 1.63 ± 0.153
45 | TGAAAA | 2.04 ± 0.151 | 1.73 ± 0.0528 | 1.57 ± 0.0962
46 | CAACAG | 0.698 ± 0.0379 | 0.824 ± 0.0446 | 0.869 ± 0.0293

Row | Sequence | binding signal (SALL4 ZFC4 WT (HT-SELEX)) [fold-change vs cycle 0] | binding signal [1] [fold-change vs cycle 0] | binding signal [2] [fold-change vs cycle 0]
47 | AGTCTC | 0.837 ± 0.0339 | 0.9527 ± 0.00762 | 1 ± 0.0392
48 | TAAAGA | 2.04 ± 0.114 | 2.15 ± 0.111 | 1.82 ± 0.201
49 | ACTTGG | 0.787 ± 0.0269 | 0.907 ± 0.0234 | 0.936 ± 0.0313
50 | GGGAAC | 0.517 ± 0.0146 | 0.591 ± 0.0347 | 0.653 ± 0.041
51 | ACTTTG | 1.14 ± 0.054 | 1.27 ± 0.0366 | 1.24 ± 0.052
52 | AGGATA | 1.55 ± 0.0339 | 1.69 ± 0.0876 | 1.5 ± 0.15
53 | CCCGTA | 0.415 ± 0.0258 | 0.477 ± 0.0181 | 0.557 ± 0.0362
54 | CTCCGA | 0.382 ± 0.00698 | 0.433 ± 0.0122 | 0.589 ± 0.0734
55 | AGGAAT | 1.52 ± 0.0788 | 1.63 ± 0.0707 | 1.49 ± 0.113
56 | AGACGA | 0.675 ± 0.0154 | 0.786 ± 0.0316 | 0.86 ± 0.0237
57 | ATCGAT | 1.23 ± 0.075 | 1.21 ± 0.0415 | 1.3 ± 0.0771
58 | TCAACA | 1.19 ± 0.0385 | 1.35 ± 0.0647 | 1.3 ± 0.0976
59 | CAAGGG | 0.487 ± 0.0326 | 0.5882 ± 0.00585 | 0.665 ± 0.033
60 | AATCTC | 1.38 ± 0.0549 | 1.5 ± 0.0336 | 1.43 ± 0.0651
61 | ACACCT | 0.834 ± 0.0401 | 0.949 ± 0.0347 | 0.979 ± 0.022
62 | GTTAGA | 1.3 ± 0.0316 | 1.47 ± 0.0186 | 1.41 ± 0.0651
63 | AGAAAA | 1.83 ± 0.0887 | 1.85 ± 0.0773 | 1.63 ± 0.11
64 | GACTGC | 0.3204 ± 0.00172 | 0.399 ± 0.0161 | 0.525 ± 0.0461
65 | AAAGGG | 0.754 ± 0.0569 | 0.891 ± 0.0422 | 0.879 ± 0.0118
66 | GTTTGA | 1.14 ± 0.0365 | 1.26 ± 0.0348 | 1.23 ± 0.0615
67 | ACCTAT | 1.37 ± 0.0376 | 1.45 ± 0.0775 | 1.43 ± 0.0809
68 | ATCACG | 0.751 ± 0.0409 | 0.856 ± 0.012 | 0.923 ± 0.0125
69 | CACGAC | 0.303 ± 0.0099 | 0.381 ± 0.0158 | 0.501 ± 0.0536

Row | Sequence | binding signal (SALL4 ZFC4 WT (HT-SELEX)) [fold-change vs cycle 0] | binding signal [1] [fold-change vs cycle 0] | binding signal [2] [fold-change vs cycle 0]
70 | GGATAC | 0.871 ± 0.0477 | 1.02 ± 0.0352 | 1.03 ± 0.0426
71 | CCACAC | 0.35 ± 0.0241 | 0.414 ± 0.0369 | 0.516 ± 0.0626
72 | ACCTAA | 1.36 ± 0.0814 | 1.46 ± 0.0702 | 1.37 ± 0.0509
73 | GGTTAA | 1.23 ± 0.0345 | 1.4 ± 0.0959 | 1.3 ± 0.0896
74 | AAGTGA | 1.34 ± 0.0271 | 1.52 ± 0.0501 | 1.42 ± 0.0562
75 | GTCCTA | 0.764 ± 0.0287 | 0.905 ± 0.0413 | 0.9363 ± 0.00722
76 | AAGCCA | 0.541 ± 0.0136 | 0.628 ± 0.0233 | 0.751 ± 0.0535
77 | TAAACA | 1.9 ± 0.127 | 1.91 ± 0.125 | 1.73 ± 0.187
78 | AGCACT | 0.65 ± 0.0278 | 0.746 ± 0.0409 | 0.859 ± 0.0159
79 | CCTGGA | 0.496 ± 0.0295 | 0.556 ± 0.0141 | 0.647 ± 0.0202
80 | AATTAT | 4.89 ± 0.536 | 2.6 ± 0.249 | 2.25 ± 0.303
81 | ATGAAG | 1.56 ± 0.0293 | 1.68 ± 0.108 | 1.51 ± 0.124
82 | ATTGCG | 0.438 ± 0.0111 | 0.47 ± 0.0102 | 0.614 ± 0.0595
83 | AACCTT | 1.35 ± 0.0624 | 1.5 ± 0.0445 | 1.39 ± 0.0775
84 | ATTTCC | 1.33 ± 0.0842 | 1.28 ± 0.0652 | 1.25 ± 0.0764
85 | CATATA | 2.3 ± 0.215 | 1.91 ± 0.115 | 1.71 ± 0.163
86 | CGGTAC | 0.362 ± 0.0117 | 0.437 ± 0.0232 | 0.552 ± 0.049
87 | GACCAC | 0.381 ± 0.00949 | 0.448 ± 0.0299 | 0.55 ± 0.0669
88 | ACTAGT | 1.33 ± 0.0473 | 1.52 ± 0.0779 | 1.37 ± 0.106
89 | GAGCAC | 0.415 ± 0.0413 | 0.537 ± 0.0508 | 0.674 ± 0.0417
90 | CCGTTA | 0.746 ± 0.0254 | 0.832 ± 0.0409 | 0.854 ± 0.0323
